# Reference: PubChem BioAssay (NCI)
# This is part of a sample that, as a whole, favours compounds with a hit. Of some 83,000 tested, about 20% had one in any assay.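 Single-dose data. Exposure time 48 hours. Values below 10 considered active.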 Unmarked numbers belong to inactive results. Calls of active or inactive are those of the source.
# Tested on: T-47D breast
# Assay: NCI-60 one-dose screen, 48 h (100 = growth as untreated, 0 = no growth, -100 = all killed)
# Details: 10 µM unless noted
row,Structure (SMILES),growth
1,COc1ccc(C(c2cc(OC)c(OC)c(OC)c2)N2CCN(Cc3ccccc3)CC2)cc1 (centres undefined),75.1%
2,COc1ccc2nc(SCC(=O)Nc3ccccc3C)[nH]c2c1,84.2%
3,N/C(=N\c1nc2ccccc2s1)NC(=NC1CCCCC1)NC1CCCCC1,13.2%
4,CSCCC(NC(=O)c1ccccc1)C(=O)N/N=C1\S/C(=C/c2ccc(Cl)cc2)C(=O)N1C (centres undefined),82.9%
5,S=c1[nH]c2cc(Cl)ccc2o1,92.3%
6,COc1ccc(-c2cc(C(=O)N3N=C(c4ccc(N)cc4)CC3c3ccccc3)c3ccccc3n2)cc1 (centres undefined),38.2%
7,Cn1c(=O)c2c(nc(NC3=NS(=O)(=O)c4ccccc43)n2Cc2ccccc2)n(C)c1=O,115%
8,O=C(Nc1cccnc1Nc1ccc(Cl)cc1)c1cn(Cc2ccc(F)cc2)nn1,90.5%
9,Cc1c2cc[nH]c(=O)c2c(C)c2c1[nH]c1ccc(OC(=O)c3ccccc3)cc12,10.3%
10,N=C(N)c1ccc(-c2ccc(-c3ccc(Cl)cc3Cl)s2)cc1F,14.8%
11,COc1ccc2cc(Cn3cc[n+](Cc4ccc5ccccc5c4)c3)ccc2c1,-4.51% (active)
12,COC(=O)c1c2c(n3ccc(C)cc13)C(=O)c1ccccc1C2=O,82%
13,CNC(=O)c1cc(Oc2ccc3nc(NC(=O)Nc4ccc(Cl)c(Cl)c4)sc3c2)ccn1,21.3%
14,Cc1c(Cl)cccc1C(=O)Nc1nc2c(s1)CN(C(=O)Nc1cccc(C(F)(F)F)c1)CC2,46%
